Among all 290,000 compounds or so, about 2,700 (0.93%) were called active.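 How the source made its calls: active means inhibition above the screen-wide mean plus 3 SD, computed separately per campaign (cut at about 16% in these data); inactive means the rest.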 The full list was thinned out, with actives kept by preference.

For the test, the system named is Heat shock protein HSP 90 (rabbit reticulocyte lysate; luciferase refolding). As to the kind of experiment: inhibitors of HSP90 chaperone activity – cell lysate, luminescence, primary screen (AID 1789).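 Further: 0% = DMSO wells and 100% = 60 µM geldanamycin wells; inhibitors lower the luminescence because luciferase stays unfolded.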 The following applies: 3 h, at 5.6 µM, active compounds read high.
For the compound `CCOC(=O)N1CCC(NC(=O)CCc2ccccc2)CC1`, the inhibition is 2.73% (inactive).

Turning to `O=C(OCC(=O)c1c[nH]c2ccccc12)c1cccc(O)c1`, the inhibition is -4.88% (inactive).

As to `Clc1c(OCCCn2ccnc2)ccc2ccccc12`, the inhibition was 1.78% (inactive).

Consider `N#C/C=C\Oc1ccc(Cl)cc1N`, for which the inhibition is 19.9% (active).

In the case of `COc1ccc(C(=O)O/N=C(\N)c2ccccn2)cc1[N+](=O)[O-]`, the inhibition is -3.48% (inactive).

Turning to `CN(C)c1ccc(-n2cccc2/C=N/n2cnnc2)cc1`, the inhibition is 54.3% (active).

`Oc1cccc(/C=N/Nc2ccc(Cl)nn2)c1O`: the inhibition is 5.19% (inactive).

`CCc1nnc(NC(=O)CCC(=O)N2CCN(c3cc(C)ccc3C)CC2)s1`: the inhibition is -1.11% (inactive).

As to `O=C(CC(n1cncn1)C(Cl)(Cl)Cl)c1ccc([N+](=O)[O-])cc1` (stereo not drawn), the inhibition is -0.82% (inactive).

`CC(=O)NS(=O)(=O)c1ccc(N/C(N)=N/c2nc(C)cc(C)n2)cc1`: the inhibition is -3.21% (inactive).

Consider `Cc1ccc2cc(/C=N/Nc3ccc(C(=O)O)cc3)c(Cl)nc2c1`, for which the inhibition was 1.97% (inactive).

With `COCC1CCCN(C(=O)c2ccc3oc(C(C)C)nc3c2)C1` (stereo not drawn), the inhibition was 2.21% (inactive).

With `Cc1cccc(C(=O)OC(C)CN2CCN(C)CC2)c1` (stereo not drawn), the inhibition is 17.2% (active).

Take `CCOC(=O)c1sc(NC(=O)c2sc(C)nc2C)nc1C`: the inhibition is 9.21% (inactive).

On to `Cc1ccc(Sc2cc(C(=O)c3ccccc3C(=O)O)ccc2[N+](=O)[O-])cc1`, for which the inhibition was -2.36% (inactive).

Turning to `COc1ccc(N=Nc2c(-c3ccc(OC)cc3)[nH]oc2=O)cc1`, the inhibition was 0.28% (inactive).

With `CN(C)c1ccc(C2N(C)C(=O)c3ccccc3N2C)cc1` (stereo not drawn), the inhibition was 4.78% (inactive).

For `NC(=O)Cc1ccc2sc(-c3ccccc3)nc2c1`, the inhibition is 16.4% (active).

Turning to `Cc1cc(C(=O)CCl)c(C)n1CC1COc2ccccc2O1` (stereo not drawn), the inhibition is 4.06% (inactive).

As to `Cc1cccc(CCNC(=O)Cn2ncc3c([nH]c4ccc(C)cc43)c2=O)c1`, the inhibition is 20.9% (active).

Consider `Cc1cc(=O)oc2cc(OCC(=O)N3CCN(c4ccc(F)cc4)CC3)c(Cl)cc12`, for which the inhibition was 0.58% (inactive).

As to `CCCS(=O)(=O)N1CCCC(C(=O)NCCN2CCCCC2C)C1` (stereo not drawn), the inhibition is 20.8% (active).

Take `C/C(=N/NC(=O)c1ccc(Br)o1)c1ccc(C)o1`: the inhibition was 1.47% (inactive).

For the compound `Cc1cccc(NC(=O)c2cccc(C(=O)Nc3cccc(C)c3C)n2)c1C`, the inhibition is -2.8% (inactive).

For `CCc1nc(N2CCN(C(C)=O)CC2)c2c3c(sc2n1)CCCC3`, the inhibition is 0.58% (inactive).

Turning to `COc1ccc(NC(=S)N2N=CCC2c2ccccc2)cc1` (stereo not drawn), the inhibition is 16.8% (active).

On to `Cc1ccc(-n2c(C)cc(C(=O)CN3C(=O)C(=O)N(C4CCCC4)C3=O)c2C)cc1`, for which the inhibition is -3.59% (inactive).

In the case of `COc1ccccc1C(=O)Nc1cccc(C(=O)N2CCOCC2)c1`, the inhibition was -1.04% (inactive).

In the case of `CCN(CC)S(=O)(=O)c1ccc(-c2cn3ccc(C)cc3n2)cc1`, the inhibition is 1.15% (inactive).

As to `O=C(Nc1cccnc1)c1cccc(S(=O)(=O)N2CCCC2)c1`, the inhibition is -0.49% (inactive).

Turning to `COc1ccc2c(c1)C(NS(=O)(=O)OCC(Cl)(Cl)Cl)CCC2` (stereo not drawn), the inhibition is -3.42% (inactive).

With `O=C(c1ccccc1)N1CCN(C(=O)N2CCCCC2)CC1`, the inhibition was -0.28% (inactive).

`CN(Cc1ccccc1)C(=O)C1CCCN(c2ncnc3c2nc2n3CCCCC2)C1` (stereo not drawn): the inhibition was -4.53% (inactive).

As for `Cc1ccc(-n2cc3ccc([N+](=O)[O-])cc3n2)cc1`, the inhibition is 9.46% (inactive).

For `O=C(NCc1cccnc1)c1ccccc1NC(=O)c1c(F)cccc1F`, the inhibition was -0.75% (inactive).

On to `COc1ccc(NC(=O)N2CCCC2C(=O)NCc2ccccc2Cl)cc1` (stereo not drawn), for which the inhibition is -3.61% (inactive).

Take `Cc1nc([N+](=O)[O-])cn1CC(=O)Nc1ccc(Cl)cc1`: the inhibition was -5.8% (inactive).

Take `Cc1cc(C2=NNC(=Nc3ccc(S(=O)(=O)N4CCOCC4)cc3)SC2)c(C)n1CC1CCCO1` (stereo not drawn): the inhibition was 1.56% (inactive).

Take `CS(=O)(=O)N1CCN(C(=O)Cc2ccccc2)CC1`: the inhibition was -2.11% (inactive).

Turning to `CC(=O)c1ccc(NC(=O)c2cc(-c3cccs3)on2)cc1`, the inhibition was -4.55% (inactive).

On to `COc1ccc(-c2nc3cc([N+](=O)[O-])ccc3o2)cc1OC`, for which the inhibition is 1.87% (inactive).

For `COc1cc(/C=N/NC(=O)c2ccc(N3CCCC3=O)cc2)ccc1O`, the inhibition was -0.72% (inactive).

Turning to `CC(C)c1nnc(NC(=O)C2CC(=O)N(CCc3ccc(F)cc3)C2)s1` (stereo not drawn), the inhibition is -2.78% (inactive).

For `COc1ccc(C(=O)n2nc(C)c(Br)c2C)cc1OC`, the inhibition is 4.92% (inactive).

Regarding `CCOc1ccc(N/C=C/C(=O)c2cc(OC)c(OC)c(OC)c2)cc1`, the inhibition is -0.12% (inactive).

As for `O=C(COc1nsnc1N1CCOCC1)Nc1ccccc1Cl`, the inhibition is -3.12% (inactive).

Take `CCS(=O)(=O)c1cc([N+](=O)[O-])c(Sc2ccccc2N)s1`: the inhibition is 20.8% (active).

For `O=C(OC1CCOC1=O)c1ccc(-c2nc3ccccc3s2)s1` (stereo not drawn), the inhibition is 35.8% (active).

Take `CCC(=O)Nc1nc(C)c(C(=O)Nc2cccc(Cl)c2)s1`: the inhibition is -0.01% (inactive).

Take `Cc1cc(C)nc(SCC(=O)c2ccc(Cl)cc2)n1`: the inhibition was -0.36% (inactive).

For the compound `COc1cccc(NC(=O)C/C(C)=N/NC(=O)C2CCCCC2)c1`, the inhibition is -2.92% (inactive).

In the case of `Cc1ccc(Nc2nc(-c3sc(NC(=O)c4ccccc4)nc3C)cs2)cc1`, the inhibition is 48.7% (active).

`Cc1ccc(C(=O)CSc2ccccc2C(=O)O)cc1`: the inhibition was 23.8% (active).

As for `COc1ccc(C(=O)NCCn2nc(C)cc2C)cc1OC1CCN(C(C)=O)CC1`, the inhibition is 0.85% (inactive).

`CCOC(=O)N1CCN(C(=O)C(=O)Nc2sc3c(c2C#N)CC(C)(C)OC3)CC1`: the inhibition is -2.63% (inactive).

Turning to `COc1ccc(C(C(=O)NC2CCCC2)N(CCCO)C(=O)Cn2nnc(-c3ccc(C)o3)n2)cc1` (stereo not drawn), the inhibition is -2.61% (inactive).

`Cn1c(SCC(=O)N2CCCC2)nnc1-c1cccs1`: the inhibition was -5.69% (inactive).

Take `COc1cc(OC)c(C(=S)N2CCCC2)cc1OC`: the inhibition was -0.17% (inactive).

Turning to `O=C(/C=C/c1cnc2ccccc2n1)NC1CCCCCC1`, the inhibition was -4.23% (inactive).

In the case of `CCOC(=O)CSc1nc(N2CCOCC2)c2c(c1C#N)CC(C(C)C)OC2` (stereo not drawn), the inhibition is 0.22% (inactive).

On to `COCc1cc(=O)[nH]c(-c2ccc(C(F)(F)F)cc2)n1`, for which the inhibition was -1.15% (inactive).

For `CCOc1ccc(OCc2ccc(C(=O)Nc3cccc(C)n3)o2)cc1`, the inhibition was 16.8% (active).

As to `CCOC(=O)N1CCN(Cc2nc3c(c(=O)n(C)c(=O)n3C)n2Cc2ccccc2)CC1`, the inhibition is 57.6% (active).

Regarding `COc1ccc(-n2nc(C(=O)NCC(=O)Nc3cccc(C)n3)c3ccccc3c2=O)cc1`, the inhibition was 0.84% (inactive).

As for `CCCCCNC(=O)c1cccnc1SCC(=O)Nc1ccccc1OC`, the inhibition is 0.66% (inactive).

On to `CCOC(=O)C1CCN(Cc2c(C(=O)N3CCOCC3)nc3c(C)cccn23)CC1`, for which the inhibition is 13.2% (inactive).

As to `COc1ccc(-c2cn3cccnc3n2)cc1`, the inhibition was 0% (inactive).

For `O=C(Nc1ccccc1C(=O)O)c1ccc(N2C(=O)C3CC=CCC3C2=O)cc1` (stereo not drawn), the inhibition was 19.6% (active).

Take `CC(C)Cn1cnc2c1c(=O)n(CC(=O)NN)c(=O)n2Cc1ccccc1`: the inhibition was -0.47% (inactive).

In the case of `O=C(N/N=C/c1ccoc1)c1ccc(Cl)cc1Cl`, the inhibition is -0.55% (inactive).

`O=C(Cc1ccccc1)N1CCN(S(=O)(=O)c2ccc([N+](=O)[O-])cc2)CC1`: the inhibition is 20% (active).

As for `CC(C)Sc1ncnc2c1cnn2-c1ccccc1`, the inhibition was -2.09% (inactive).

Regarding `Cc1ccc(NC(=O)C(CC(=O)O)C2CCCO2)c(C)c1` (stereo not drawn), the inhibition is -2.07% (inactive).

As for `O=C(Oc1ccc(-c2nc(-c3ccccn3)no2)cc1)c1ccccc1`, the inhibition was 3.06% (inactive).

Consider `CN1CCN(S(=O)(=O)c2cccc(C(=O)O)c2)CC1`, for which the inhibition is -1.11% (inactive).

`Cc1ccc(/C=C2/SC(=S)N(CCC(=O)NCCCN3CCOCC3)C2=O)cc1`: the inhibition was -1.06% (inactive).

In the case of `Cc1cccc(C(=O)NCCCN(C)CCCNC(=O)c2cccc(C)c2)c1`, the inhibition was -1.31% (inactive).

Consider `CCN(CC)CCN1C(=O)C(=O)/C(=C(/O)c2ccc(OC)c(OC)c2)C1c1ccccn1` (stereo not drawn), for which the inhibition was 0.07% (inactive).

Turning to `Cc1cc(C)nc(S/C=C/C(=O)c2ccccc2)n1`, the inhibition is 34.3% (active).

With `O=C(Nc1ccc(CN2CCOCC2)cc1)c1cc(Cl)ccc1Cl`, the inhibition was -0.42% (inactive).

As to `C/C(=N\NC(=O)c1ccccc1F)c1ccccn1`, the inhibition was 21.6% (active).

As to `O=C(CSc1cccc[n+]1[O-])c1ccc(-c2ccccc2)cc1`, the inhibition was -3.2% (inactive).

On to `Cc1nc2ccc(C(=O)O)cc2[nH]1`, for which the inhibition was 31.3% (active).

As for `CC1(c2cccc([N+](=O)[O-])c2)CC(C)(C)N(C(=O)c2ccccc2)c2ccccc21` (stereo not drawn), the inhibition was 2.72% (inactive).

Regarding `Oc1ccc(-c2onc3ccc(Cl)cc23)cc1`, the inhibition was -0.76% (inactive).

Consider `COc1ccc(-c2cn(-c3ccc(OC)cc3)c(=S)[nH]2)cc1`, for which the inhibition was 0.9% (inactive).

For `COc1ccc(C=Nc2cccc3ncccc23)cc1`, the inhibition is 7.77% (inactive).

In the case of `O=C(Nc1nnc(C2CC2)s1)c1ccccn1`, the inhibition was 16% (inactive).

On to `O=C(O)c1cc2c(cc1NC(=O)c1c(F)cccc1Cl)OCCCO2`, for which the inhibition is 1.02% (inactive).

As for `O=C(CN1C(=O)c2ccccc2S1(=O)=O)N1CCc2ccccc21`, the inhibition was 56.6% (active).

With `CCCOc1cccc(C(=O)NCCCNC(=O)c2cccnc2)c1`, the inhibition was 3.77% (inactive).

In the case of `COc1ccccc1CNC(=O)[C@@H]1CCCN1C(=O)[C@@H]1Cc2ccccc2CN1C(=O)OC(C)(C)C`, the inhibition was 0.82% (inactive).

On to `O=C(Nc1ccc2c(c1)OCCO2)C1CCCN(c2ncccn2)C1` (stereo not drawn), for which the inhibition is 16.9% (active).

Take `CCn1cc(/C=C(\NC(=O)c2ccc(C)cc2)C(=O)NCCN2CCOCC2)c2ccccc21`: the inhibition is 3.27% (inactive).

On to `Cc1nn(CC(=O)Nc2ccc(F)cc2)c(=O)c2ccccc12`, for which the inhibition is 31.8% (active).

In the case of `Cc1ccccc1OCC(=O)N(Cc1cccc(F)c1)C1CCS(=O)(=O)C1` (stereo not drawn), the inhibition is -1.03% (inactive).

On to `OC(c1nc2ccc(F)cc2[nH]1)C(O)c1nc2ccc(F)cc2[nH]1` (stereo not drawn), for which the inhibition was -4.25% (inactive).

In the case of `O=C(OCc1ccc(Br)cc1)c1cccc(-c2nnc(-c3ccccc3)o2)c1`, the inhibition is 3.03% (inactive).

A word on the inhibition: it is the drop in the measured response relative to a control, in per cent.

(Values after PubChem BioAssay AID1789 (The Scripps Research Institute Molecular Screening Center, 2009).)
